# Measured values from PubChem BioAssay (Tox21).
# Inconclusive results are not listed. Entries that show only a call come without a potency. A number with no mark means an inactive call. The source made the active and inactive calls. Calls follow the shape of the dose curve; as a rule, active = well fitted curve in the direction sought with a large enough effect in the repeat runs; inconclusive = weak or mixed curves; inactive = no such curve, though single readings can be large; an effect the other way counts as inactive or inconclusive.
# Assays:
# [1] = biological target: Cytochrome P450 2C9 (Homo sapiens) (UniProt P11712); test: Cytochrome P450 Family 2 Subfamily C Member 9 (CYP2C9) small molecule antagonists: luciferase reporter qHTS assay (AID 1671198); as to activity change, negative = inhibition: series mostly up to about 120 µM
# Chain of Cytochrome P450 2C9 (Homo sapiens) (P11712 whole entry, looked up): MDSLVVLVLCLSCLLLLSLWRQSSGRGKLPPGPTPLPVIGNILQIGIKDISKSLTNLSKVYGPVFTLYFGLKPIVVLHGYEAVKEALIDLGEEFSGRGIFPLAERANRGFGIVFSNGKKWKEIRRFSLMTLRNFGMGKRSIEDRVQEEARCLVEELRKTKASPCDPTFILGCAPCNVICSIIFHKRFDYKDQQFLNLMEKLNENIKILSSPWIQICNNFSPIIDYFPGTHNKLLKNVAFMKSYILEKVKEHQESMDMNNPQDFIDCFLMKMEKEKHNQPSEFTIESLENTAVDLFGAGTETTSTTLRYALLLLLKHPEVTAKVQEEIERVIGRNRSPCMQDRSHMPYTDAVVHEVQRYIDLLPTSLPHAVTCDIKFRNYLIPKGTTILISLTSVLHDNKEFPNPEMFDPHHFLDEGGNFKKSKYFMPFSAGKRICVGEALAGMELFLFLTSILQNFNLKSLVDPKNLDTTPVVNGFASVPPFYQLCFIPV
# Procedure, shortened: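 CYP2C9 activity was measured with a P450-Glo proluciferin substrate. Enzyme–substrate mix was held with compound for 10 min at room temperature, then NADPH regeneration solution was added for 1 h at 37C. Luciferin product was read as luminescence.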
# [2] = biological target: Voltage-gated inwardly rectifying potassium channel KCNH2 (Homo sapiens) (UniProt Q12809); test: Human Ether-a-go-go-Related Gene (hERG) channel small molecule antagonists: fluorescence cell-based qHTS assay (AID 1671200);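 as to activity change, negative = inhibition: hERG-expressing U2OS cells given a thallium stimulus after FluxOR II dye loading; series mostly up to about 77 µM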
# Chain of Voltage-gated inwardly rectifying potassium channel KCNH2 (Homo sapiens) (Q12809 whole entry, looked up): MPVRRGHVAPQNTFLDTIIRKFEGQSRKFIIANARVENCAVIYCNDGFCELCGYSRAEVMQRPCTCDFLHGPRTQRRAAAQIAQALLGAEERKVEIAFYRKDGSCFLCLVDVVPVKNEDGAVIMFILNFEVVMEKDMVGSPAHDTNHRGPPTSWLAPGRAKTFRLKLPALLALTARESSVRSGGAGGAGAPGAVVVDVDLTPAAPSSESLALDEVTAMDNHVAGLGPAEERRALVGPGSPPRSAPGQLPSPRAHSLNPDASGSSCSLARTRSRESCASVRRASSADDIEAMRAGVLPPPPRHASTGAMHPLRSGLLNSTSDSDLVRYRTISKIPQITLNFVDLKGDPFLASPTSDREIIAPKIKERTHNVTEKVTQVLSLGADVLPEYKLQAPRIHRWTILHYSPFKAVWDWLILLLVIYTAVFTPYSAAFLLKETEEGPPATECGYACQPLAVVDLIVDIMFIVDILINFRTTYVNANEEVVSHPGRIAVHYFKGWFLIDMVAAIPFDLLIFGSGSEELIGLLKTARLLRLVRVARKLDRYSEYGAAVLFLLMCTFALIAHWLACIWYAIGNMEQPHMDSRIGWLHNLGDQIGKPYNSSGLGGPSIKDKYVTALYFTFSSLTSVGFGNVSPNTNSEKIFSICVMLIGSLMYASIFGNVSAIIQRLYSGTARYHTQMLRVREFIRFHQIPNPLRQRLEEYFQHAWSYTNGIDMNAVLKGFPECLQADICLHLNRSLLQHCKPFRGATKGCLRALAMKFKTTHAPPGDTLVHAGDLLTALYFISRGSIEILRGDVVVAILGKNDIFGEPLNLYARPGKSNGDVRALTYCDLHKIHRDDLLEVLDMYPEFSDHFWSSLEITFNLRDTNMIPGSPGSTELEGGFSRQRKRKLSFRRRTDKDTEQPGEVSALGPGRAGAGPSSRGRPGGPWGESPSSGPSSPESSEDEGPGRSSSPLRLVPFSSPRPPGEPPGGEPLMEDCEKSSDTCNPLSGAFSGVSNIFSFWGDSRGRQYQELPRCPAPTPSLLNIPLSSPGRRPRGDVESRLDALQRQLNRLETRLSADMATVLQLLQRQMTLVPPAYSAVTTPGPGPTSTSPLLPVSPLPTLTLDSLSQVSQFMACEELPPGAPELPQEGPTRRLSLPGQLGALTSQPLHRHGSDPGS
# Procedure, shortened: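 Measured: Tl+ flux via fluorescence (480/540 nm) in hERG-expressing U2OS cells after 1 h dye loading at room temperature.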
# [3] = biological target: Cytochrome P450 3A4 (Homo sapiens) (UniProt P08684); test: Cytochrome P450 Family 3 Subfamily A Member 4 (CYP3A4) small molecule antagonists: luciferase reporter qHTS assay (AID 1671201); as to activity change, negative = inhibition: series mostly up to about 120 µM
# Chain of Cytochrome P450 3A4 (Homo sapiens) (P08684 whole entry, looked up): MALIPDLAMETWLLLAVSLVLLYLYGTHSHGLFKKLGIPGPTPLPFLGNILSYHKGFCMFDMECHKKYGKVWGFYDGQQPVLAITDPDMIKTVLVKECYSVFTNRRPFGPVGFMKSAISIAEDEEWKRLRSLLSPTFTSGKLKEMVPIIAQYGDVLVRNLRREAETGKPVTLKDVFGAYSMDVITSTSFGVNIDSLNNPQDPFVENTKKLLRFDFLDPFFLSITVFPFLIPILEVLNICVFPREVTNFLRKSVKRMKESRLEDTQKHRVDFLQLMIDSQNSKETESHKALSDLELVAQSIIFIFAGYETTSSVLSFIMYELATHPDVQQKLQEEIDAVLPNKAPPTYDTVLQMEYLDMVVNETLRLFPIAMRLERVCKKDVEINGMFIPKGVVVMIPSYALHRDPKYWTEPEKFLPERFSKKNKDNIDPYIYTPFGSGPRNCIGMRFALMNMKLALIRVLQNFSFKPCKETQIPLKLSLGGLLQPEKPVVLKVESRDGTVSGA
# Procedure, shortened: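 Setup: enzyme-substrate mix, compound pin transfer, 10 min RT. Reaction: NADPH regeneration solution, 1 h RT. Readout: detection reagent stops turnover, luminescence measured after 20 min, expressed in relative luminescence units.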
# [4] = biological target: Cytochrome P450 1A2 (Homo sapiens) (UniProt P05177); test: Cytochrome P450 Family 1 Subfamily A Member 2 (CYP1A2) small molecule antagonists: luciferase reporter qHTS assay (AID 1671199); as to activity change, negative = inhibition: series mostly up to about 120 µM
# Chain of Cytochrome P450 1A2 (Homo sapiens) (P05177 whole entry, looked up): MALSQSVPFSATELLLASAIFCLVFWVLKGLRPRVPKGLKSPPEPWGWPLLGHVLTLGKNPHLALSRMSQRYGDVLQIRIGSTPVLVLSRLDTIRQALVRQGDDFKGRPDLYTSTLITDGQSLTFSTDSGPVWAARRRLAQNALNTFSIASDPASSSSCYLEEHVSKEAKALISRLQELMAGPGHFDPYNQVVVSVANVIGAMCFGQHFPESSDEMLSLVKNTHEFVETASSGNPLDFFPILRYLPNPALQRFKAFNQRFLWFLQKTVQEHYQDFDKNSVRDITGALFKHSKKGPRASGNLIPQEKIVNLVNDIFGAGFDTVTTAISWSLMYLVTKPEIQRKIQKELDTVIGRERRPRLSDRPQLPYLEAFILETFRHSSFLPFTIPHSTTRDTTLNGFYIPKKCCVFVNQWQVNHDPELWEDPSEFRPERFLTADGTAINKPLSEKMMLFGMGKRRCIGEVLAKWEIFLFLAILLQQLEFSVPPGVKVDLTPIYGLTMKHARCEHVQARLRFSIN
# Procedure, shortened: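 Enzymatic CYP1A2 assay, human, luminescent: 10 min compound–enzyme–substrate preincubation, 1 h NADPH-dependent turnover, 20 min detection step, room temperature throughout. Reduced light indicates lower CYP1A2 activity.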
# Also: nearly all actives have a fitted effect of over 50% in size.
# Potency is read from the fitted curve at half-maximal effect.
compound,measurement,setting,value
CN(C)[C@@H]1C(=O)C(C(N)=O)=C(O)[C@@]2(O)C(=O)C3=C(O)c4c(O)cccc4C[C@H]3C[C@@H]12,Potency,[1],inactive
same,Potency,[2],inactive
same,Potency,[3],inactive
NC(=O)NS(=O)(=O)c1ccc(N)cc1,Potency,[1],inactive
same,Potency,[2],inactive
same,Potency,[3],inactive
NNc1nc(-c2ccccc2)cs1,Potency,[1],9.19 µM (active)
same,Potency,[2],inactive
same,Potency,[3],5.8 µM (active)
CCCC/C=C/CCCCO,Potency,[1],71 µM (active)
same,Potency,[3],inactive
CSc1cnc(C)cn1,Potency,[1],inactive
same,Potency,[2],inactive
same,Potency,[3],inactive
O=C(Nc1cccc(Cl)c1)OCC#CCCl,Potency,[4],1.78 µM (active)
same,Potency,[3],7.1 µM (active)
COc1cccc(N)c1,Potency,[2],inactive
On1ccccc1=S,Potency,[2],inactive
CC1=NC(C)OC1C (configuration not stated),Potency,[1],inactive
same,Potency,[3],63.3 µM (active)
CO[Si](CCCNc1ccccc1)(OC)OC,Potency,[4],inactive
same,Potency,[2],inactive
same,Potency,[3],25.2 µM (active)
CCC1=C[C@@H]2CN(C1)Cc1c([nH]c3ccccc13)[C@@](C(=O)OC)(c1cc3c(cc1OC)N(C)[C@H]1[C@@](O)(C(=O)OC)[C@H](OC(C)=O)[C@]4(CC)C=CCN5CC[C@]31[C@@H]54)C2,Potency,[4],inactive
same,Potency,[2],6.74 µM (active)
CCc1cc(Cc2cc(CC)c(N)c(CC)c2)cc(CC)c1N,Potency,[4],10 µM (active)
same,Potency,[2],inactive
same,Potency,[3],0.633 µM (active)
Cc1nc(-c2ccc3c(c2)CCN(CCC2CCC(NC(=O)/C=C/c4ccc(F)cc4)CC2)CC3)no1 (configuration not stated),Potency,[4],inactive
same,Potency,[3],inactive
CC(C)c1ccc2c(c1)CC[C@H]1[C@](C)(CN)CCC[C@]21C,Potency,[4],35.6 µM (active)
same,Potency,[2],13.8 µM (active)
CCN1/C(=C/C=C/c2sc3ccccc3[n+]2CC)Sc2ccccc21,"activity change, negative = inhibition",[2],-25.3% [at 15.8 µM]
same,Potency,[3],6.01 µM (active)
CCc1oc2ccccc2c1C(=O)c1cc(Br)c(O)c(Br)c1,Potency,[4],inactive
same,Potency,[2],10.7 µM (active)
same,Potency,[3],inactive
CC[C@@]1(O)C(=O)OCc2c1cc1n(c2=O)Cc2c-1nc1ccccc1c2/C=N/OC(C)(C)C,Potency,[4],inactive
same,Potency,[2],inactive
C[n+]1cc2c3c(ccc2c2ccc4cc5c(cc4c21)OCO5)OCO3,Potency,[4],12 µM (active)
same,"activity change, negative = inhibition",[2],-0.0312% [at 15.8 µM]
O=[N+]([O-])c1cc(Cl)c(Cl)c(Cl)c1Cl,Potency,[4],2.24 µM (active)
same,Potency,[2],inactive
same,Potency,[3],inactive
CN(C)[C@@H]1C(=O)C(C(N)=O)=C(O)[C@@]2(O)C(=O)C3=C(O)c4c(O)ccc(Cl)c4[C@@H](O)[C@H]3C[C@@H]12,Potency,[2],inactive
same,Potency,[3],inactive
O=C(O)c1c(Cl)cccc1Cl,Potency,[2],inactive
same,Potency,[3],inactive
CC(NN)c1ccccc1 (configuration not stated),Potency,[4],inactive
same,"activity change, negative = inhibition",[2],-1.06% [at 15.8 µM]
CCCCCCCCCCCC(=O)NCCCN(C)C,Potency,[4],35.6 µM (active)
same,Potency,[2],13.8 µM (active)
Cc1ccc(O)c(C(C)(C)C)c1,Potency,[2],inactive
C[C@H](CCC(=O)O)[C@H]1CC[C@H]2[C@@H]3CC[C@@H]4C[C@H](O)CC[C@]4(C)[C@H]3CC[C@]12C,Potency,[4],inactive
same,Potency,[2],inactive
Cc1onc(-c2ccccc2Cl)c1C(=O)N[C@@H]1C(=O)N2[C@@H]1SC(C)(C)[C@@H]2C(=O)O,Potency,[2],inactive
N=C1N=C(N)c2cc3ccccc3cc21,Potency,[4],1.78 µM (active)
O=C(c1ccc(F)cc1)C1CCN(CCn2c(=O)[nH]c3ccccc3c2=O)CC1,Potency,[4],inactive
same,Potency,[3],inactive
O=C(O)c1cc(O)c2c(c1)C(=O)c1cccc(O)c1C2=O,Potency,[4],36.7 µM (active)
same,Potency,[3],inactive
CS(=O)(=O)CCNCc1ccc(-c2ccc3ncnc(Nc4ccc(OCc5cccc(F)c5)c(Cl)c4)c3c2)o1,Potency,[4],inactive
S=c1[nH]c2ccccc2s1,Potency,[2],inactive
CCCCCCCC/C=C/CCCCCCCC1=NCCN1CCO,Potency,[1],25.2 µM (active)
same,Potency,[3],31.7 µM (active)
O=C1CCCCCN1SSN1CCCCCC1=O,Potency,[2],inactive
same,Potency,[3],inactive
CCC(C)(C)C1CCCCC1OC(C)=O (configuration not stated),Potency,[3],inactive
CC(C)(C)C(=O)OCOC(=O)C1N2C(=O)CC2S(=O)(=O)C1(C)C (configuration not stated),Potency,[4],inactive
same,Potency,[2],inactive
same,Potency,[3],inactive
CCN(CCC#N)c1ccc(N=Nc2c(Cl)cc([N+](=O)[O-])cc2Cl)cc1,Potency,[3],inactive
Clc1ccc2cc3ccccc3cc2c1,Potency,[4],1.59 µM (active)
same,Potency,[2],inactive
same,Potency,[3],inactive
OCCN(CCO)c1nc(N2CCCCC2)c2nc(N(CCO)CCO)nc(N3CCCCC3)c2n1,Potency,[2],inactive
CCCCCCCCCCCCCCCC(=O)OC[C@H](O)[C@H]1OC(=O)C(O)=C1O,Potency,[4],inactive
same,Potency,[2],inactive
same,Potency,[3],inactive
CSc1ccc2c(c1)C(N1CCN(C)CC1)Cc1ccccc1S2 (configuration not stated),Potency,[4],inactive
same,Potency,[2],1.07 µM (active)
